Data taken from ChEMBL document CHEMBL3988442, “University of Dundee, Small-Polar-MMV Screening Library” (2021).
The whole screen tested about 48,000 compounds, of which about 13,000 (27%) showed an effect of 50% or more. The list shows a part of the results.

The molecules below were run on Wolbachia pipientis (assay: Anti-Wolbachia Cell-Based Screen). Settings: 5 µM.
Format: functional
Set-up: scale not given: in the data most compounds retested in dose-response had high values

SMILES	Percent Effect
Cc1ncnc2c1CCN(C(=O)c1ccncc1)CC2.O=C(O)C(F)(F)F	-2.654%
CCn1c(C)cc(-c2csc(Cn3ccc(=O)[nH]c3=O)n2)c1C	-14.65%
COc1cccc2c1OCCCN(Cc1ccc(C(N)=O)c(=O)[nH]1)C2	-4.223%
O=C(c1cnc(Nc2ccccc2)nc1)N1CCC(O)(CO)CC1	-9.694%
COCC1CN(Cc2ccc(C)o2)Cc2cn(C)nc21.O=C(O)C(F)(F)F.O=C(O)C(F)(F)F (centres undefined)	-19.49%
CNc1cncc(C2CCCN2Cc2cccc(C)n2)n1 (centres undefined)	107%
CCCn1ccnc1CN1C[C@@H](NC(C)=O)[C@H](c2ccc(C)cc2)C1	-5.902%
Cc1nc(CNc2ccc(C(=O)NCc3ccco3)cc2C)no1	-9.034%
CC(=O)NCCC1CCCCN1S(=O)(=O)c1cccc(C#N)c1 (centres undefined)	-10.91%
COCC(=O)N(Cc1cccnc1)CC1CCN(C2CCCC2)CC1	-6.321%
CN(C)C(=O)COC[C@]12COC[C@H]1CN(Cc1ccccc1)C2.O=C(O)C(F)(F)F	108.4%
Cc1ccccc1-c1cccc(CN2C[C@H]3C(=O)NC[C@@]3(C(=O)O)C2)c1	6.685%
O=C(c1ccc[nH]1)N1CCOCC12CCCC2	75.31%
CN(Cc1cccnc1)CC1CC12CCN(Cc1nccs1)CC2 (centres undefined)	11.24%
Cc1nc(CCCNC(=O)Nc2ccc(F)cc2F)n[nH]1	105.4%
CC(=O)c1ccc(C(=O)N2C[C@@H]3CC[C@H](C2)N(Cc2ccccc2)C3)s1	-1.466%
O=C(NCC1CCS(=O)(=O)C1)c1ccc(NC(=O)c2ccco2)cc1 (centres undefined)	100.2%
Cc1nccc(C2CN(Cc3cc[nH]n3)CCO2)n1 (centres undefined)	-9.06%
CCn1cnc(NC(=O)N2CCC(c3ccc(F)cc3)C2)n1 (centres undefined)	-5.373%
COc1ncccc1NC(=O)NCC1CCS(=O)(=O)C1 (centres undefined)	-8.215%
O=C(c1ncc[nH]1)N1CCC(Cn2cc(-c3cccc(Cl)c3)nn2)CC1	-5.477%
O=C1CN(c2ccc(CNC(=O)c3cccnc3O)cc2F)CCN1	-18.4%
Cc1nc(N2CCCCC2)ncc1C(=O)N1CC(C)(C)[C@@](C)(O)C1	13.78%
CN1CCN(Cc2cccnc2)C2(CCN(Cc3ccccn3)C2)C1=O.O=C(O)C(F)(F)F.O=C(O)C(F)(F)F.O=C(O)C(F)(F)F (centres undefined)	9.415%
CCc1cc(C(=O)N2CCCC(Cc3ccc(NC)nn3)C2)on1 (centres undefined)	109.6%
O=C(Nc1ncn(Cc2cccc(Br)c2)n1)C1CCC1	6.264%
O=C(O)C(F)(F)F.O=S(=O)(c1ccc(F)cc1)N1CC[C@H]2[C@H]1CCN2c1ncccn1	5.126%
FC(F)(F)COCCN1CCCC(c2noc(C3CC3)n2)C1 (centres undefined)	7.435%
CCNC(=O)CS(=O)(=O)NC1CCC(C)CC1 (centres undefined)	91.13%
